This passage reports outcome and AC50 results from PubChem BioAssay (EPA / NIEHS).

Holding throughout (conditions): mRNA level, 48 h; actives raise or lower the signal
Read-out in experiment [1]: Bcl-2 (BAD) gene, BAD (gene 572)
In words: LTEA_HepaRG_BAD: Life Technologies and Expression Analysis (LTEA) Assay for Bcl-2 (BAD) gene using HepaRG (AID 2283469). In a few lines: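 HepaRG, 48 h exposure, 8-pt half-log curve from 100 uM in 0.5% DMSO, duplicates. Readout: TaqMan qRT-PCR for BAD mRNA, housekeeping-normalised (ACTB/GAPDH/POLR2A); gain or loss fitted against DMSO baseline.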

Read-out in experiment [2]: Bcl-2 (BAX) gene, BAX (gene 581)
In words: LTEA_HepaRG_BAX: Life Technologies and Expression Analysis (LTEA) Assay for Bcl-2 (BAX) gene using HepaRG (AID 2283470). The method, boiled down:
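Cells were thawed, plated for 48 h, moved to serum-free induction medium and dosed for 48 h (highest concentration 100 uM, half-log steps, 0.5% DMSO). Total RNA was then analysed for BAX expression by qRT-PCR.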

Read-out in experiment [3]: adenosine kinase (ADK) gene, ADK (gene 132)
In words: LTEA_HepaRG_ADK: Life Technologies and Expression Analysis (LTEA) Assay for adenosine kinase (ADK) gene using HepaRG (AID 2283471). The method, boiled down:
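HepaRG (human liver), 48 h chemical exposure, 8-pt half-log series, top 100 uM, 0.5% DMSO vehicle. Readout: ADK mRNA by qRT-PCR vs housekeeping genes; bidirectional curve fit relative to DMSO baseline.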

Read-out in experiment [4]: Alpha-fetoprotein (AFP) gene, AFP (gene 174)
In words: LTEA_HepaRG_AFP: Life Technologies and Expression Analysis (LTEA) Assay for Alpha-fetoprotein (AFP) gene using HepaRG (AID 2283472). In a few lines: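 Chemicals were tested on differentiated HepaRG cells for 48 hours at eight concentrations up to 100 uM, with 0.5% DMSO as vehicle. AFP expression was then quantified by qRT-PCR and analyzed for gain or loss relative to DMSO.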

Read-out in the next experiment: BCL2L11 (gene 10018)
As to the kind of experiment: LTEA_HepaRG_BCL2L11: Life Technologies and Expression Analysis (LTEA) Assay for Bcl-2 (BCL2L11) gene using HepaRG (AID 2283473). The method, boiled down: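 Differentiated human HepaRG cells were exposed 48 h in serum-free induction medium to eight half-log concentrations up to 100 uM in 0.5% DMSO, in duplicate. BCL2L11 mRNA was quantified by TaqMan qRT-PCR, normalized to ACTB, GAPDH and POLR2A; induction or repression fitted versus DMSO.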

Read-out in experiment [5]: Apoptosis regulator Bcl-2 (Homo sapiens) (UniProt P10415)
As to the kind of experiment: LTEA_HepaRG_BCL2: Life Technologies and Expression Analysis (LTEA) Assay for Bcl-2 gene using HepaRG (AID 2283475). In a few lines: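 Plated human HepaRG cells are exposed to test chemicals for 48 h across eight concentrations from 100 uM downward in half-log steps (0.5% DMSO). BCL2 expression is then measured by qRT-PCR with housekeeping normalisation and fitted bidirectionally against vehicle.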

Read-out in a further experiment: Caspase-3 (Homo sapiens) (UniProt P42574)
In words: LTEA_HepaRG_CASP3: Life Technologies and Expression Analysis (LTEA) Assay for cysteine-aspartic acid protease (CASP3) using HepaRG (AID 2283477). In a few lines: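 Differentiated HepaRG cells, plated 48 h, were treated in duplicate in serum-free induction medium for 48 h with eight half-log concentrations up to 100 uM in 0.5% DMSO. CASP3 mRNA measured by qRT-PCR, normalized to ACTB, GAPDH, POLR2A.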

Read-out in experiment [6]: Cytochrome P450 (CYP24A1), CYP24A1 (gene 1591)
As to the kind of experiment: LTEA_HepaRG_CYP24A1: Life Technologies and Expression Analysis (LTEA) Assay for Cytochrome P450 (CYP24A1) using HepaRG (AID 2283478). The method, boiled down: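 HepaRG cells plated 48 h, then exposed in duplicate in serum-free induction medium for 48 h to 8-point half-log series from 100 uM in 0.5% DMSO. CYP24A1 mRNA by Fluidigm qRT-PCR, normalized to ACTB, GAPDH, POLR2A; bidirectional fit versus DMSO.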

Read-out in experiment [7]: cysteine-aspartic acid protease (CASP8), CASP8 (gene 841)
In words: LTEA_HepaRG_CASP8: Life Technologies and Expression Analysis (LTEA) Assay for cysteine-aspartic acid protease (CASP8) using HepaRG (AID 2283480). In a few lines:
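qRT-PCR readout of CASP8 mRNA, normalized to three housekeeping genes, after 48 h chemical exposure of HepaRG cells; 8-point half-log series, top 100 uM, 0.5% DMSO vehicle. Bidirectional curve fitting against DMSO baseline.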

Read-out in experiment [8]: Cytochrome P450 (CYP2B6), CYP2B6 (gene 1555)
As to the kind of experiment: LTEA_HepaRG_CYP2B6: Life Technologies and Expression Analysis (LTEA) Assay for Cytochrome P450 (CYP2B6) using HepaRG (AID 2283481). In a few lines: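 Differentiated human HepaRG cells in serum-free induction medium, dosed in duplicate for 48 h over 8 half-log concentrations topping at 100 uM (0.5% DMSO). CYP2B6 mRNA measured by TaqMan qRT-PCR, normalized to ACTB, GAPDH, POLR2A; bidirectional fit versus DMSO.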

Read-out in experiment [9]: Cytochrome P450 2C19 (Homo sapiens) (UniProt P33261)
As to the kind of experiment: LTEA_HepaRG_CYP2C19: Life Technologies and Expression Analysis (LTEA) Assay for CYP2C19 using HepaRG (AID 2283482). The method, boiled down:
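Differentiated HepaRG cells in serum-free induction medium exposed 48 h in duplicate, 8 concentrations from 100 uM by half-log steps in 0.5% DMSO. CYP2C19 mRNA measured by TaqMan qRT-PCR, normalized to ACTB, GAPDH, POLR2A. Bidirectional fit versus DMSO.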

Read-out in another experiment: CYP2C8 (gene 1558)
In words: LTEA_HepaRG_CYP2C8: Life Technologies and Expression Analysis (LTEA) Assay for CYP2C8 using HepaRG (AID 2283483). The method, boiled down:
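HepaRG (human liver line), 48 h chemical exposure, 8-pt half-log series from 100 uM, 0.5% DMSO vehicle. Readout: CYP2C8 transcript by qRT-PCR, housekeeping-normalized. Bidirectional fit vs DMSO baseline.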

Read-out in another experiment: CYP2E1 (gene 1571)
In words: LTEA_HepaRG_CYP2E1: Life Technologies and Expression Analysis (LTEA) Assay for CYP2E1 using HepaRG (AID 2283485). In a few lines:
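Readout is qRT-PCR of CYP2E1 mRNA, normalized to three housekeeping genes and fitted bidirectionally against 0.5% DMSO. HepaRG cells were dosed 48 h at eight concentrations, highest 100 uM with half-log dilutions.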

Read-out in experiment [10]: Apolipoprotein A-V (APOA5) gene, APOA5 (gene 116519)
As to the kind of experiment: LTEA_HepaRG_APOA5: Life Technologies and Expression Analysis (LTEA) Assay for Apolipoprotein A-V (APOA5) gene using HepaRG (AID 2283474). In a few lines:
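Differentiated HepaRG cells in serum-free induction medium, exposed 48 h in duplicate to eight half-log concentrations topping at 100 uM (0.5% DMSO). APOA5 mRNA by Fluidigm TaqMan qRT-PCR, normalized to ACTB, GAPDH and POLR2A; bidirectional fit versus DMSO.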

Read-out in experiment [11]: Cytochrome P450 (CYP1A2), CYP1A2 (gene 1544)
As to the kind of experiment: LTEA_HepaRG_CYP1A2: Life Technologies and Expression Analysis (LTEA) Assay for Cytochrome P450 (CYP1A2) using HepaRG (AID 2283479). The method, boiled down:
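Differentiated human HepaRG cells in serum-free induction medium exposed 48 hours in duplicate to 8 half-log concentrations from 100 uM, 0.5% DMSO. CYP1A2 mRNA quantified by qRT-PCR, normalized to ACTB, GAPDH and POLR2A; bidirectional fitting versus DMSO.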

Read-out in experiment [12]: Cytochrome P450 3A4 (Homo sapiens) (UniProt P08684)
As to the kind of experiment: LTEA_HepaRG_CYP3A4: Life Technologies and Expression Analysis (LTEA) Assay for CYP3A4 using HepaRG (AID 2283487). The method, boiled down: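 CYP3A4 transcript measured by TaqMan qRT-PCR and normalized to three housekeeping genes after 48 h chemical exposure of human HepaRG cells. Top concentration 100 uM, half-log steps, 0.5% DMSO vehicle; gain or loss fitted against DMSO baseline.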

Read-out in a further experiment: CYP4A11 (gene 1579)
In words: LTEA_HepaRG_CYP4A11: Life Technologies and Expression Analysis (LTEA) Assay for CYP4A11 using HepaRG (AID 2283486). The method, boiled down: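 Differentiated HepaRG cells, 48 h after plating, exposed in duplicate for 48 h to 8 half-log concentrations up to 100 uM in 0.5% DMSO in serum-free induction medium. CYP4A11 mRNA measured by TaqMan qRT-PCR, normalized to ACTB, GAPDH and POLR2A.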

The structures appear in SMILES notation. The source made the active and inactive calls. How the source made its calls: active means hit-call score of the fitted dose curve at least 0.9, where 1 is the maximum; inactive means score below 0.9.

Chain of Caspase-3 (Homo sapiens) (P42574 whole entry, looked up): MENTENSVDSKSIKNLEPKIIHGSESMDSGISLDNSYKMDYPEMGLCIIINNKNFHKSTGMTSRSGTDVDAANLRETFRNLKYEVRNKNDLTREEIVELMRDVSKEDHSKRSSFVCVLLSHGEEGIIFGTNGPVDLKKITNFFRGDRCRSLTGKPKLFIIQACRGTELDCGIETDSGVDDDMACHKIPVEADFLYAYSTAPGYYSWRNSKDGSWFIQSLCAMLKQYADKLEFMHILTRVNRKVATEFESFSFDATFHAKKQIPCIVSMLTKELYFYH
Chain of Cytochrome P450 2C19 (Homo sapiens) (P33261 whole entry, looked up): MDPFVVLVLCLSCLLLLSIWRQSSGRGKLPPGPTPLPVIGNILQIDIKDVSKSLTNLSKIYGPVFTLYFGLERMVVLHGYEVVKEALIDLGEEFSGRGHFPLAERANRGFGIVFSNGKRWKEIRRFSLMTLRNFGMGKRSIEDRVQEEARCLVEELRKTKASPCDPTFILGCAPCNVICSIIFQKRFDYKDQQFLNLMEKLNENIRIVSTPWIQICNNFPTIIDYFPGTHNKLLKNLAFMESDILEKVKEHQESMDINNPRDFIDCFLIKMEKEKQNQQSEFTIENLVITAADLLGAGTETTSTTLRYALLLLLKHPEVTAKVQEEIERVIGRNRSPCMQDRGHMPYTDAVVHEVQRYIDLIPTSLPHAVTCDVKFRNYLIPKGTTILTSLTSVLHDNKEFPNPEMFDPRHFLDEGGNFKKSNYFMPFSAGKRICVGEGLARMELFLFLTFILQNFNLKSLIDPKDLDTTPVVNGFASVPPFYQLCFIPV
Chain of Apoptosis regulator Bcl-2 (Homo sapiens) (P10415 whole entry, looked up): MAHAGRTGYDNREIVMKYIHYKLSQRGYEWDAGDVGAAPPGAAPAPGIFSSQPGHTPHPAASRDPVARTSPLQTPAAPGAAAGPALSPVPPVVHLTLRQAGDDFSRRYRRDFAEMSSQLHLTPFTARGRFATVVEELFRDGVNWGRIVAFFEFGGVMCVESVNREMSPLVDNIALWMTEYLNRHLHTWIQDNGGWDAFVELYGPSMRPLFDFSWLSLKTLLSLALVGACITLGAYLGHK
Chain of Cytochrome P450 3A4 (Homo sapiens) (P08684 whole entry, looked up): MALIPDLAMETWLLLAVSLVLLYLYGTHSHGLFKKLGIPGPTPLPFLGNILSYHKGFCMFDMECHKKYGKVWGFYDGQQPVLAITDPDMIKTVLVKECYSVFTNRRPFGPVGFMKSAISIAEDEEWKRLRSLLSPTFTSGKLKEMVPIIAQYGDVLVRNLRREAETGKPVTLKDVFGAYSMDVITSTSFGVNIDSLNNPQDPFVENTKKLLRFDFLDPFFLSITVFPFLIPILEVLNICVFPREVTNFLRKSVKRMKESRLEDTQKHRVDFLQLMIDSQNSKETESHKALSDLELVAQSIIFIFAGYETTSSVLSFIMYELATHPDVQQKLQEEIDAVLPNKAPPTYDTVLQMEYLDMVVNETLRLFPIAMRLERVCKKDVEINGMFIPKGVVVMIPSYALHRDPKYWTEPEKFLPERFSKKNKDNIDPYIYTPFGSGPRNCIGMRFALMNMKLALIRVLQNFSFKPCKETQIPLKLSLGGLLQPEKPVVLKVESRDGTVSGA

By AC50 is commonly meant the midpoint of the concentration-response curve, whichever way the signal moves. As to `C=CCOC(Cn1ccnc1)c1ccc(Cl)cc1Cl` (stereo not drawn), the result (in [1]; in experiment [3]; with Caspase-3 (Homo sapiens); in experiment [6]) was inactive. For the same compound, the AC50 in experiment [2] is 33.9 µM (active); in [4], 25.9 µM (active); with BCL2L11 (gene 10018), 88.6 µM (active); in experiment [5], 13.7 µM (active); in experiment [7] it was 84 µM (active); in [8], 31.6 µM (active). Further, the AC50 is 34.3 µM (active) in [9], 27.2 µM (active) in the experiment with CYP2C8 (gene 1558) and 13.1 µM (active) with CYP2E1 (gene 1571).
As for `CC1(C)C(C=C(Cl)Cl)C1C(=O)OCc1cccc(Oc2ccccc2)c1` (stereo not drawn), the call (in experiment [1]; in experiment [2]; in experiment [3]; in experiment [4]; with BCL2L11 (gene 10018); in experiment [10]) was inactive. Besides, the compound was called inactive (in experiment [5]; in the experiment with Caspase-3 (Homo sapiens); in experiment [6]; in [7]; in [9]; with CYP2C8 (gene 1558)). The AC50 in [11] is 11 µM (active); in [8], 12 µM (active); with CYP2E1 (gene 1571) it was 26.2 µM (active); in [12], 22.6 µM (active).
As to `N#CSCSc1nc2ccccc2s1`, the outcome (in experiment [1]; in experiment [2]; in experiment [3]; in experiment [4]; in the experiment with BCL2L11 (gene 10018); in experiment [10]) was inactive. For the same compound, the outcome (in experiment [5]; in the experiment with Caspase-3 (Homo sapiens); in experiment [11]; in experiment [7]; in [8]; in experiment [9]) was inactive. In addition, the result (in the experiment with CYP2C8 (gene 1558); in experiment [12]) was inactive. In addition, the AC50 is 12.4 µM (active) in experiment [6] and 81.2 µM (active) with CYP2E1 (gene 1571).
As for `CCOC(=O)c1ccc(O)cc1`, the result (in experiment [1]; in experiment [2]; in [3]; in experiment [4]; with BCL2L11 (gene 10018); in experiment [10]) was inactive. For the same compound, the call (in experiment [5]; with Caspase-3 (Homo sapiens); in experiment [6]; in [11]; in experiment [7]; in [8]) was inactive. In addition, the compound was called inactive with CYP2C8 (gene 1558), with CYP2E1 (gene 1571) and with CYP4A11 (gene 1579).
In the case of `C[C@]12C[C@H](O)[C@H]3[C@@H](CCC4=CC(=O)CC[C@@]43C)[C@@H]1CC[C@@H]2C(=O)CO`, the compound was called inactive (in experiment [1]; in experiment [2]; in experiment [3]; in experiment [4]; with BCL2L11 (gene 10018); in experiment [10]). Besides, the call (in experiment [5]; with Caspase-3 (Homo sapiens); in [6]; in [7]; with CYP2E1 (gene 1571)) was inactive. Also, the AC50 (in experiment [8]; with CYP2C8 (gene 1558)) was 50 µM (active) in each case.
